Our source for the Potency, activity change, negative = inhibition and activity, negative = inhibition values is PubChem BioAssay (NCATS).

Experiment [1] deals with Lysosomal acid glucosylceramidase (Homo sapiens) (UniProt P04062). The experiment can be described thus: Glucocerebrosidase-p2 (AID 348; in the data active means potency below about 10 µM; further: potency means the concentration at half of the fitted maximal effect). The conditions noted are these: purified GBA, blue fluorogenic substrate, 40 min. The gist of the method:
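Compounds titrated from 0.6 nM upwards against 0.2 nM enzyme in pH 5.9 citric acid/KH2PO4, taurocholate, tween-20; blue fluorogenic substrate 80 uM, 40 min room temperature, stopped and read Ex 365/Em 440 for AC50.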

The nature of experiment [2]: AP1 Signaling Pathway (AID 357).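 Further: ME-180 reporter cells stimulated with EGF at its EC50 level; on the % scale 0 is the no-effect control and ±100 the full control effect.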 As to conditions: ME-180 AP-1-bla reporter, EGF-induced, beta-lactamase ratio, 5 h; at 7.69 µM (top of the series) unless noted. The procedure, abridged:
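First, ME-180 AP-1-bla cells were cultured overnight at 37 °C in low-serum Opti-MEM. Next, titrated compounds with EC50 EGF were incubated 5 hours. Finally, CCF4 was added for 2.5 hours and the 460/530 nm ratio recorded.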

Experiment [3] has as its target Cytochrome P450 1A2 (Homo sapiens) (UniProt P05177). The experiment can be described thus: p450-cyp1a2 (AID 410; calls by dose curve; further: potency means the concentration at half of the fitted maximal effect;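 on activity change, negative = inhibition: -100% = full effect of reference inhibitor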). The conditions noted are these: recombinant CYP1A2, luciferin-ME demethylation, luminescence; series mostly up to 11.4 µM. The gist of the method:
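Human CYP1A2 (20nM) demethylated Luciferin-ME at its Km (100uM) in 100mM KPO4. After 10 min compound preincubation, NADPH regeneration ran the reaction 60 min at room temperature. Luciferin was read by luminescence, normalized to 57 uM furafylline.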

Experiment [4] in a line: NFAT Signaling Pathway (AID 444).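 Further: carbachol stimulus at about its EC50 of 1 µM final; on the % scale 0 is the no-effect control and ±100 the full control effect.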 The conditions noted are these: Jurkat NFAT-bla M1, carbachol, beta-lactamase ratio, 5 h; at 7.69 µM (top of the series) unless noted. The procedure, abridged:
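Read-out: CCF4 FRET ratio (460 nm/530 nm) after 1 h RT dye loading, used for %activity and AC50 from titration series. Cells: Jurkat NFAT-β-lactamase/M1 line, treated with compound plus 1 uM carbachol for 5 h, 37 °C.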

Experiment [5] can be described thus: Stat Signaling Pathway (AID 446).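 Further: ME-180 cervical cancer cells given 40 pM IL-6 alongside compound; SIE-controlled beta-lactamase reporter measured as 460/530 nm FRET emission ratio; on the % scale 0 is the no-effect control and ±100 the full control effect.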 As to conditions: ME-180 (cervical carcinoma) SIE beta-lactamase reporter, IL-6 stimulated, 5 h; at 7.69 µM (top of the series) unless noted. The procedure, abridged: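 IL-6/STAT signaling read in ME-180 cells via an SIE beta-lactamase reporter. Stimulus was 40 pM IL-6 (its AC50) for 5 hrs, so both activation and inhibition register.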
Experiment [6] deals with Glucocorticoid receptor (Homo sapiens) (UniProt P04150). Description: GR-GFP Redistribution (AID 450;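 active means compounds whose dose series gives a full or clear partial fitted curve of increased nuclear translocation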; further: potency means the concentration at half of the fitted maximal effect). The conditions noted are these: U2OS GR-GFP nuclear translocation, laser cytometry, 2 h.
Experiment [7] has the same target. The experiment can be described thus: GR-EFC Redistribution (AID 451; calls by dose curve; further: potency means the concentration at half of the fitted maximal effect). As to conditions: CHO-K1 GR-EFC translocation, beta-gal luminescence, 2 h. The procedure, abridged: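 Translocation of GR-ED fusion to nuclear EA restores b-gal, read by luminescence after 1 h room-temperature detection. Engineered CHO-K1 biosensor cells, 1,000/well, exposed 2 h at 37 C to titrations up to 46 uM final.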

In experiment [8] the target is Mitogen-activated protein kinase 10 (Mus musculus) (UniProt Q61831). Description: JNK3 AlphaScreen Assay (AID 530).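 Further: kinase came from lysate of stimulated human HepG2 cells; signal reports phosphorylation of biotinylated GST-cJun 1-79 at Ser73 with 10 µM ATP; on the % scale 0 is the no-effect control and ±100 the full control effect.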 The conditions noted are these: JNK3 lysate, c-Jun phosphorylation; series mostly up to 11.4 µM. The procedure, abridged: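 Room-temperature AlphaScreen kinase assay; pre-activated HepG2 lysate as JNK3 source, biotin-GST-cJun(1-79) substrate, 10 uM ATP, compound 15 min preincubation.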

Experiment [9] concerns the target 3',5'-cyclic-AMP phosphodiesterase 4B (Homo sapiens) (UniProt Q07343). The experiment can be described thus: qHTS Assay for Inhibitors of PDE-IV (AID 607; active means well fitted activation curve with a large enough effect in the main read-out, with a control signal flat, not every such curve was filed as active; further: % of control where 0% means no effect). The conditions noted are these: HEK293 ACTOne CNG channel cells, membrane potential fluorescence; series mostly up to 22.9 µM. The gist of the method:
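Live HEK293 cells with a modified cyclic nucleotide-gated (CNG) channel report intracellular cAMP via membrane-potential dye fluorescence (ex 535/em 590 nm). Endogenous PDE-IV was targeted. Compounds were tested at up to 22.9 uM final; RO 20-1724 100 uM served as control.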
For orientation: qHTS replaces the single test concentration by a dilution series.

Values without a mark were called inactive. Results filed as inconclusive are left out. Calls of active or inactive are those of the source. Unless noted, the call rests on the fitted dose curve; in most records, active means well fitted curve in either direction with a large enough effect (not every such curve was filed as active); inconclusive means small, poorly fitted or top-dose-only effect, or another doubt; inactive means flat fitted curve, though single readings scatter. Residues, ends and D or L forms follow the SMILES beside them. Some results are limits rather than exact numbers.

Chain of Lysosomal acid glucosylceramidase (Homo sapiens) (P04062 whole entry, looked up): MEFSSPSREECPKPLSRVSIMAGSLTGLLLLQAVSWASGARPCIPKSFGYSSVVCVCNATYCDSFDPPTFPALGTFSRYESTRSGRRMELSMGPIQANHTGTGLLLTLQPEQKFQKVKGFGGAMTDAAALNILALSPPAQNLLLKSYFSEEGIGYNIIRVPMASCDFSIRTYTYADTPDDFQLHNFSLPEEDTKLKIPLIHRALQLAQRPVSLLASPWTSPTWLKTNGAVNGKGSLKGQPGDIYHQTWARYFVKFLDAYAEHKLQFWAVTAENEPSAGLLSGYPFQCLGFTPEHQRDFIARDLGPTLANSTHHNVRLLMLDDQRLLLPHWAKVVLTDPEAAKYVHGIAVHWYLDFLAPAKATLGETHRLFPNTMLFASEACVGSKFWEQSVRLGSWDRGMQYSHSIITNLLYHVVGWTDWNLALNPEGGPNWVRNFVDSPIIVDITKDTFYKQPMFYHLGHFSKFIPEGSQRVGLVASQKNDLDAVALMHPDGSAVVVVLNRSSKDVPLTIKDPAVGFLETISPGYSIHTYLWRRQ
Chain of Glucocorticoid receptor (Homo sapiens) (P04150 whole entry, looked up, the tested form may be a part): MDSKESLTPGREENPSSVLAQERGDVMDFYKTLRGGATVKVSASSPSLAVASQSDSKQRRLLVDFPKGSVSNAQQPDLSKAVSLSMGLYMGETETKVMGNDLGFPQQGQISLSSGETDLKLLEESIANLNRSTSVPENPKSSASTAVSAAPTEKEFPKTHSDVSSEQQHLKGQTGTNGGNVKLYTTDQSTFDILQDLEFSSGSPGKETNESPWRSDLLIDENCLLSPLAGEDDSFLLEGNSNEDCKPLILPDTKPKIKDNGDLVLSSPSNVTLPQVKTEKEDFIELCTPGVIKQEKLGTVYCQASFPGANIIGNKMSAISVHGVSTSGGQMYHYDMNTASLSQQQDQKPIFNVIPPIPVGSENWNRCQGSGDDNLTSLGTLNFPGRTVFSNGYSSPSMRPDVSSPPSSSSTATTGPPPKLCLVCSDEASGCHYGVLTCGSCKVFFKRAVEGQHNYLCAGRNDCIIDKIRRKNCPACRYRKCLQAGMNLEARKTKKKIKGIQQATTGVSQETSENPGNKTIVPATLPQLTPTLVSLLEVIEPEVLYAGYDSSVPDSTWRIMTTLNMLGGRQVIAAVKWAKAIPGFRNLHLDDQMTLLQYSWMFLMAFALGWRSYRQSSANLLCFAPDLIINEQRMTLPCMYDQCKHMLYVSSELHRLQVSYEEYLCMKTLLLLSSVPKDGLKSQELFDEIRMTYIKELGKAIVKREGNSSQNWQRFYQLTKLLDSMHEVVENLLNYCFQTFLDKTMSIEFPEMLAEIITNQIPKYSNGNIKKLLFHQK
Chain of Cytochrome P450 1A2 (Homo sapiens) (P05177 whole entry, looked up): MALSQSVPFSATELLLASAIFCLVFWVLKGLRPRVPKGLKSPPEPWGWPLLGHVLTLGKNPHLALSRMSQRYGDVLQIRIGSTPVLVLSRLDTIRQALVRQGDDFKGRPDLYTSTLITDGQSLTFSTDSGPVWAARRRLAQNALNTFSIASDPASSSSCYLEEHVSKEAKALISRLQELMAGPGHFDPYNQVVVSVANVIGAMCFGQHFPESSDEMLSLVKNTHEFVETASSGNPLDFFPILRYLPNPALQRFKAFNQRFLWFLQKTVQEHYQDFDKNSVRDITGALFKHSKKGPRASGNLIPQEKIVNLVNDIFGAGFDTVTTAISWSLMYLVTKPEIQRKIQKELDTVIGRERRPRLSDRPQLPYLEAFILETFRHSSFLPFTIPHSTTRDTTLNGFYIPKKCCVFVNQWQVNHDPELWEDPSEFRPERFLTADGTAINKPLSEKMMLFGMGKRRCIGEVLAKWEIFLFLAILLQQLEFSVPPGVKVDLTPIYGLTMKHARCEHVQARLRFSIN
Chain of 3',5'-cyclic-AMP phosphodiesterase 4B (Homo sapiens) (Q07343 whole entry, looked up): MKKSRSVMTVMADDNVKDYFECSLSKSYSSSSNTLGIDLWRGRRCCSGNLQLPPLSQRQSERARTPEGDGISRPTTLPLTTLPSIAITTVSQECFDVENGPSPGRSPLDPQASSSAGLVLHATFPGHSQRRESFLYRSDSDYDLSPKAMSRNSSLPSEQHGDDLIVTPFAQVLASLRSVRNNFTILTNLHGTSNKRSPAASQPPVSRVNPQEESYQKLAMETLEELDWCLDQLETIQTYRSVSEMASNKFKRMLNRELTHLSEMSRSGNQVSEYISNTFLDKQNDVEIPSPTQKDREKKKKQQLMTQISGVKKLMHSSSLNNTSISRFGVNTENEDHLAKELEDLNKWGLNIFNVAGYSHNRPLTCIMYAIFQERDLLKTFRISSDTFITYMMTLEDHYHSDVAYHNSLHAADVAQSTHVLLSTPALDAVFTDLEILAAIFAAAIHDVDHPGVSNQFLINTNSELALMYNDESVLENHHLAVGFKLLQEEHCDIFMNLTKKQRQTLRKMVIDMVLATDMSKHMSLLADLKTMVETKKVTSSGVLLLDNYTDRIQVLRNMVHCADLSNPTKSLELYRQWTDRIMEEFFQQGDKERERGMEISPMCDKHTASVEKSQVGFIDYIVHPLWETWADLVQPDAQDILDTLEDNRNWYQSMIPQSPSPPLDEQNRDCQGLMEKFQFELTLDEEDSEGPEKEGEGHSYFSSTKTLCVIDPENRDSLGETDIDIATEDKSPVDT

Turning to `Nc1nc2c(ncn2[C@@H]2C=C[C@@H](CO)C2)c(=O)[nH]1`, the Potency in [1] was more than 11.4 µM; in [6] it was more than 46 µM; in experiment [7], more than 9.22 µM. The results for the activity change, negative = inhibition in experiment [2] and in experiment [4] were 2.92% and 10.3%, respectively. In addition, the Potency result in experiment [3], in experiment [8] and in experiment [9] was “inactive” throughout. Moreover, the activity, negative = inhibition in experiment [5] is 5.37%.
For the molecule `CN1CCN(CCCN)CC1`, the Potency in [1] was more than 11.4 µM; in [6], more than 46 µM; in experiment [7], more than 9.22 µM. The activity change, negative = inhibition was 0.666% in experiment [2] and 18.2% in experiment [4]. Further, the Potency result in [3], in experiment [8] and in experiment [9] was “inactive” each time. Further, the activity, negative = inhibition in [5] is 6.19%.
Regarding `NC(N)=NNC(=O)C(=O)O`, the values for the Potency in [1], in experiment [6] and in experiment [7] were more than 11.4 µM, more than 46 µM and more than 9.22 µM, respectively. Besides, the activity change, negative = inhibition is 2.05% in experiment [2] and 4.61% in experiment [4]. Further, the Potency entry in [3], in experiment [8] and in experiment [9] was “inactive” in each case. In addition, the activity, negative = inhibition in [5] was 2.14%.
Regarding `O=C1c2ccccc2C(=O)N1C[C@]1(C(=O)O)NCCS1(=O)=O`, the values for the Potency in experiment [1], in experiment [6] and in experiment [7] were more than 11.4 µM, more than 46 µM and more than 9.22 µM, respectively. Besides, the activity change, negative = inhibition in experiment [2] is -0.765%; in experiment [3], -5.5% [at 2.29 µM]; in experiment [4] it was 7.39%. Further, the activity, negative = inhibition in experiment [5] was -1.43%. Besides, the Potency result in experiment [8] and in [9] was “inactive” in each case.
On to `c1ccc([C@H](CCN2CCCC2)c2ccccn2)cc1`, for which the Potency in experiment [1] was more than 11.4 µM; in experiment [6] it was more than 46 µM; in experiment [7] it was more than 9.22 µM. The activity change, negative = inhibition in experiment [2] was -0.626%; in experiment [4], -26.3%. The Potency entry in [3], in experiment [8] and in experiment [9] was “inactive” each time. For the same molecule, the activity, negative = inhibition in experiment [5] is 0.606%.
Consider `OCCn1cnc2c(SCc3ccccc3)ncnc21`, for which the Potency in experiment [1] is more than 11.4 µM; in [3], 3.16 µM (active); in experiment [6], more than 46 µM; in [7] it was more than 9.22 µM. The values for the activity change, negative = inhibition in [2] and in experiment [4] were -4.68% and 1.04%, respectively. For the same molecule, the activity, negative = inhibition in experiment [5] is -1.73%. For the same molecule, the Potency result in [8] and in experiment [9] was “inactive” in each case.
Consider `NCC(=O)NC1(C(=O)O)CCCC1` (HELM PEPTIDE1{G.[O=C(O)C1(N[*:1])CCCC1]}$$$$V2.0), for which the Potency in experiment [1] is more than 11.4 µM; in [6] it was more than 46 µM; in experiment [7], more than 9.22 µM. Further, the activity change, negative = inhibition in experiment [2] was 4.89%; in [4], -2.62%. The Potency entry in experiment [3], in [8] and in [9] was “inactive” each time. For the same molecule, in experiment [5], the activity, negative = inhibition is 12.2%.
In the case of `N[C@H](C(=O)O)[C@H](N)C(=O)O`, the Potency in experiment [1] is more than 11.4 µM; in [6], more than 46 µM; in experiment [7], more than 9.22 µM. Moreover, the values for the activity change, negative = inhibition in experiment [2] and in experiment [4] were 9.49% and -1.65%, respectively. The Potency result in experiment [3], in [8] and in experiment [9] was “inactive” each time. Moreover, the activity, negative = inhibition in experiment [5] is 4.68%.
For the molecule `O=C(O)c1ccccc1-c1ccccc1C(=O)Nc1ccc2c(c1)Cc1ccccc1-2`, the Potency in [1] is more than 11.4 µM; in experiment [6], more than 46 µM; in experiment [7] it was more than 9.22 µM. Besides, the activity change, negative = inhibition in [2] is 6.9%; in [3], -7.1% [at 2.29 µM]; in experiment [4], -20.4%. In experiment [5], the activity, negative = inhibition was -24.1%. Besides, the Potency result in experiment [8] and in experiment [9] was “inactive” throughout.
For the molecule `NS(=O)(=O)c1cc(C(=O)O)c(O)c2ccccc12`, the Potency in experiment [1] was more than 11.4 µM; in [6] it was more than 46 µM; in [7], more than 9.22 µM. Besides, the activity change, negative = inhibition in experiment [2] is 15.8%; in experiment [4], 12.4%. Besides, the Potency entry in [3], in experiment [8] and in [9] was “inactive” in each case. The activity, negative = inhibition in experiment [5] is 10.7%.
Consider `Cc1cc(=O)oc2c(OS(C)(=O)=O)c(OS(C)(=O)=O)ccc12`, for which the Potency in [1] was more than 11.4 µM; in experiment [3], 0.794 µM (active); in experiment [6], more than 46 µM; in experiment [7], more than 9.22 µM. The activity change, negative = inhibition in experiment [2] is -3.34%; in experiment [4], 5.12%. Also, in experiment [5], the activity, negative = inhibition is 4.16%. In addition, the Potency entry in [8] and in [9] was “inactive” in each case.
In the case of `CN(C)Cc1cc(C(C)(C)C)ccc1-c1ccc(C(C)(C)C)cc1CN(C)C`, the values for the Potency in experiment [1], in experiment [6] and in experiment [7] were more than 11.4 µM, more than 46 µM and more than 9.22 µM, respectively. In addition, the results for the activity change, negative = inhibition in experiment [2], in experiment [3] and in [4] were 4.9%, -17.9% [at 2.29 µM] and 5.47%, respectively. The activity, negative = inhibition in [5] was 1.89%. The Potency entry in experiment [8] and in experiment [9] was “inactive” each time.
`CC(C)(CC(=O)Nc1ccccc1)C(=O)O`: the Potency in [1] is more than 11.4 µM; in experiment [6] it was more than 46 µM; in experiment [7], more than 9.22 µM. The activity change, negative = inhibition in experiment [2] was -3.37%; in [4] it was -4.05%. Further, the Potency result in experiment [3], in experiment [8] and in experiment [9] was “inactive” each time. Also, the activity, negative = inhibition in experiment [5] is 2.37%.
`Nc1nc(N)c(CCCCc2ccccc2)c(N)n1`: the Potency in experiment [1] is more than 11.4 µM; in experiment [6], more than 46 µM; in experiment [7] it was more than 9.22 µM. For the same molecule, the activity change, negative = inhibition in [2] is 17.9%; in experiment [3], -0.2% [at 2.29 µM]; in experiment [4], 2.59%. Besides, the activity, negative = inhibition in experiment [5] is 1.49%. Moreover, the Potency result in experiment [8] and in [9] was “inactive” throughout.
Take `Nc1ccc(N=Nc2c(S(=O)(=O)O)cc3ccccc3c2S(=O)(=O)O)cc1`: the Potency is more than 11.4 µM in experiment [1], more than 46 µM in [6] and more than 9.22 µM in [7]. Also, the activity change, negative = inhibition was -5.64% in [2], -20.9% [at 2.29 µM] in [3] and 11.9% in experiment [4]. The activity, negative = inhibition in experiment [5] was 6.7%. Besides, the Potency entry in experiment [8] and in experiment [9] was “inactive” throughout.
As for `O=C(O)c1ccc(OCc2ccccc2)c(Cl)c1`, the values for the Potency in experiment [1], in [6] and in experiment [7] were more than 11.4 µM, more than 46 µM and more than 9.22 µM, respectively. Moreover, the activity change, negative = inhibition in experiment [2] is -4.15%; in experiment [3] it was -3.2% [at 2.29 µM]; in [4], 2.05%. Moreover, the activity, negative = inhibition in [5] is 6.68%. Also, the Potency entry in experiment [8] and in experiment [9] was “inactive” each time.
